Bioassay records (PubChem BioAssay)
This is a sample that favours compounds with a hit; in the whole collection about 1.6% have one here.
PABP polyA inh – blocks human PABP binding to poly(A) RNA | 290,000 tested, 1% active | inhibition, % at 35 µM | fluorescence polarization;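 note: calls also rest on retests at 20 µM and on dose response follow-up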
PERK inhibitor – inhibitors of human PERK kinase | inhibition, % at 5.6 µM | 220,000 tested, 0.17% active | Q9NZJ5 | CHO PERK-DD fusion, SEAP luminescence translation reporter;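 active = inhibition above the mean inhibition of all tested compounds plus 3 SD, set separately per screening campaign, cut at about 2.9% in these data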;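 note: PERK kinase domain activated by AP20187 dimerizer at 100 nM; 0% = DMSO with dimerizer and 100% = rapamycin at 8.4 µM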
PABP1 MLLE inh – blocks PAM2 peptide binding to the PABP1 MLLE domain; P11940; inhibition, % at 20 µM; 360,000 tested, 0.36% active; GST-MLLE / FITC-PAM2 fluorescence polarization; in the data active = inhibition above about 35%, passing the limit was not always enough;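 note: plate controls were DMSO wells with GST-MLLE for no effect and wells lacking GST-MLLE protein for full effect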
eIF4E-4G inh – blocks eIF4E binding to eIF4G; P63073+Q04637; TR-FRET eIF4E-eIF4GI(517-606) binding, 2 h; inhibition, % at 21.7 µM; 220,000 tested, 0.37% active;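 active = inhibition above about 30%, limit read from the data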;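 note: 0% = full FRET control wells and 100% = background wells lacking eIF4GI fragment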
Target sequence (P63073 whole entry, looked up, the tested form may be a part): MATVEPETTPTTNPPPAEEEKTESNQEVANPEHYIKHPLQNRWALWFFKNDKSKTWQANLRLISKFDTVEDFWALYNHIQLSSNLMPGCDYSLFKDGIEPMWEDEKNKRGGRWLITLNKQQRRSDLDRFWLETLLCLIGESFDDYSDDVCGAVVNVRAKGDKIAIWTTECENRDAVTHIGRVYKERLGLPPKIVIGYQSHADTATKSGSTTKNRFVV
Target sequence (Q04637 whole entry, looked up, the tested form may be a part): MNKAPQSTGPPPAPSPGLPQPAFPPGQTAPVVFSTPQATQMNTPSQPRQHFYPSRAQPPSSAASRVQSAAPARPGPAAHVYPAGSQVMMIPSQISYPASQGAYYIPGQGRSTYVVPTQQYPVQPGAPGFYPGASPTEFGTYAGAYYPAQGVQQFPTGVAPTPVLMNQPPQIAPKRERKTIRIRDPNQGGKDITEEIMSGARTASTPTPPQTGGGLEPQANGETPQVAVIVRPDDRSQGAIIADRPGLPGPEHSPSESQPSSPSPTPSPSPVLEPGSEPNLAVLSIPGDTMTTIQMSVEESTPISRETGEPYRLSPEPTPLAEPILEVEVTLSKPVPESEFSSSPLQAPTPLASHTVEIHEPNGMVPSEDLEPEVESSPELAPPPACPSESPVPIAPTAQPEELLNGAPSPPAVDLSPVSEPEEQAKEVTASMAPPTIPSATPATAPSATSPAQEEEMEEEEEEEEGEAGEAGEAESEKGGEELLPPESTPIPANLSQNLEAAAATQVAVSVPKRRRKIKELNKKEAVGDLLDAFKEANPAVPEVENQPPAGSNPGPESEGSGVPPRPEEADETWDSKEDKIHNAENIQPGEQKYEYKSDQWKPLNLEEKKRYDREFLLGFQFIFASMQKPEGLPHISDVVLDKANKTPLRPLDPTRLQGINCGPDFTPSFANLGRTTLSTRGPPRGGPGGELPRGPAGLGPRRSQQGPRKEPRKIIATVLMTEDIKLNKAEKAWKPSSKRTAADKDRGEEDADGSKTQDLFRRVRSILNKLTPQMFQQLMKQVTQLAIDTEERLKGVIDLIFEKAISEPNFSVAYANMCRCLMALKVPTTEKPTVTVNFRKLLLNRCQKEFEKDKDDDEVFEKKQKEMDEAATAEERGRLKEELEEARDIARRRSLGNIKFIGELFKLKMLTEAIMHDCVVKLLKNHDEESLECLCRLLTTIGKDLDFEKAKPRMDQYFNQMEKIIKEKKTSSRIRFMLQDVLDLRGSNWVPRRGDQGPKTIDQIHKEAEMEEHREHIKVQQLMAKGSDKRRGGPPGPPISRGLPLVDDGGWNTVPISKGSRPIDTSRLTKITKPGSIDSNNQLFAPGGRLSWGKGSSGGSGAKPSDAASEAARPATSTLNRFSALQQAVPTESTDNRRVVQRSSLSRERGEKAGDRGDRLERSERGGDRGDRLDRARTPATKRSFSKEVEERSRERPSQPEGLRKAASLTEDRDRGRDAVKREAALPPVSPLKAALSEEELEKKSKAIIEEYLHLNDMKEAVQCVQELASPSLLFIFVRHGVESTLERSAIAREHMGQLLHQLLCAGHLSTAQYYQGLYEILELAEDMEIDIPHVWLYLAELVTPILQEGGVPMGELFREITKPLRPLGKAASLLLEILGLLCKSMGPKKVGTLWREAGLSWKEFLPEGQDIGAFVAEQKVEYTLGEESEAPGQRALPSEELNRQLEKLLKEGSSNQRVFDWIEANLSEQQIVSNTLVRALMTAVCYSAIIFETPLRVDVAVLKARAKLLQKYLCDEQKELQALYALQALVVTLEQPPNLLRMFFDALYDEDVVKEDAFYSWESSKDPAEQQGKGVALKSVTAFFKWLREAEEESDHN
eIF4H FP inh – inhibitors of RNA binding by human eIF4H. Q15056. eIF4H fluorescence polarization binding assay. inhibition, % at 35 µM. 290,000 tested, 0.94% active. AID 2012;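 note: calls also rest on retests at 20 µM and on dose response follow-up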
Numbers without * were called inactive; ? = inconclusive; . = not tested or not shown; + = active, no number; [ ] = another dose, or the depositor's remark. Unless noted, the rule behind the calls is not given here.

SMILES	PABP polyA inh	PERK inhibitor	PABP1 MLLE inh	eIF4E-4G inh	eIF4H FP inh
C[C@H](CO)N1C[C@H](C)[C@H](CN(C)S(=O)(=O)c2ccc(Cl)cc2)OCc2cnnn2CCCC1=O	.	.	0	.	.
NCc1ccccc1CS(=O)(=O)N1CCOCC1	.	.	8	.	.
CCN(CC(=O)Nc1ccc2c(c1)OCCO2)CC(=O)Nc1ccc(C)c(S(=O)(=O)N(C)C)c1	.	.	0	.	.
CC[n+]1ccc(C)c2cc(SC(F)(F)F)ccc21	8	0	-6	6	-3
N#CC1=C(N)OC2=C(CC/C2=C\c2ccccc2Cl)C1c1ccccc1Cl (stereo not drawn)	9.1*	0	102	4	59
O=C(CCC1N=C2c3ccccc3N=C(SCc3ccccc3Cl)N2C1=O)NCc1ccco1 (stereo not drawn)	3	-2	1	1	-10
CC1CCN(C(=S)c2ccc(O)cc2)CC1	5	1	37*	-4	0
COc1ccc(N2C(=O)CC(C#N)=C2N)cc1	-2	0	6	-2	2
Cc1ccc(S(=O)(=O)Cc2ccc([N+](=O)[O-])cc2)cc1	75*	.	8	.	98*
c1ccc(C2Nc3cccc4cccc(c34)N2)cc1	62*	.	13	.	86*
c1cc(-n2nnc3cnccc32)ccn1	3	1	-8	-15	8
COc1ccc(C(C)N2CC34C=CC(O3)C(C(=O)O)C4C2=O)cc1 (stereo not drawn)	-7	2	17	3	-4
CC(C(=O)N(C)C1CCS(=O)(=O)C1)N1C(=O)/C(=C/c2ccco2)SC1=S (stereo not drawn)	19	.	-8	.	33
Cc1ccc(NC(=O)CN2C(=O)N/C(=C/c3cc(C)n(-c4ccc(C(=O)O)cc4)c3C)C2=O)cc1	-2	1	-6	27	71
NC(=O)C(c1cccc(Cl)c1)c1ncc(C(F)(F)F)cc1Cl (stereo not drawn)	-2	-1	-4	-8	-7
Cc1cccc(C)c1NC(=O)c1cc(-c2ccccn2)nc2ccccc12	54	0	-7	2	+
Cc1cnc(CN2CCc3c([nH]c4ccccc34)C2CC(C)C)[nH]1 (stereo not drawn)	63*	0	-38	-2	20
CCc1c(C)sc(NC(=O)c2cc(C3CC3)on2)c1C#N	9	.	36*	4	-8
CCOC(=O)C1=CN(Cc2cccc(-c3ccc4c(c3)OCO4)c2)S(=O)(=O)N(C)C1C (stereo not drawn)	.	.	6	.	.
O=C(O)CC/C(=C\c1cccc(NC(=O)c2ccccc2Cl)c1)c1nc2ccccc2s1	11*	1	-5	7	58*
O=C(C1CC(c2cccc(Br)c2)=NO1)N1CCc2ccccc2C1 (stereo not drawn)	-4	0	-1	-1	53*
CC1=C(C#N)C(=O)OC(C)(C)C1	116*	1	87	0	122*
CCOC(=O)c1c(-c2ccco2)csc1NC(=O)CSc1nnc(N)s1	8	1	-8	-8	54*
COc1ccc(-c2nc(S(=O)(=O)c3ccccc3)c(N3CCCC3)o2)cc1	.	.	19	.	.
O=C(NCC(=O)N1CCN(Cc2c(F)cccc2Cl)CC1)c1cccc(Cl)c1	.	.	12	.	.
SMILES	PABP polyA inh	PERK inhibitor	PABP1 MLLE inh	eIF4E-4G inh	eIF4H FP inh
COC(=O)/C=C1/SC(=NC(=O)c2ccc(Cl)cc2)NC1=O	.	.	14	.	.
CC(C)(C)N(NS(=O)(=O)c1ccc(F)cc1)c1ccccc1	-3	.	-27	.	11
Cc1ccc(CNC(=O)[C@H](Cc2ccccc2)NC(=O)C2CCNCC2)cc1	12	.	1	.	0
COC(=O)C(NC(C)=O)(Nc1ccc(C)cn1)C(F)(F)F (stereo not drawn)	-2	3.4*	-1	0	-6
O=C(NCCCO)Nc1ccc2nc(-c3ccco3)c(-c3ccco3)nc2c1	?	1	.	48*	?
C=CCn1c(=NC(=O)C2COc3ccccc3O2)sc2cccc(OC)c21 (stereo not drawn)	3	1	-2	3	11
O=C1NN(c2ccccc2)C(=O)/C1=C\c1ccc(-c2cc([N+](=O)[O-])ccc2O)o1	18*	1	-16	13	92*
Cc1cc(C(=O)CSc2nnc(N)s2)c(C)n1Cc1ccco1	6	0	-8	-2	36
CC(=O)c1ccc(N/N=C2/CCCNC2=O)cc1	-2	4.0*	0	4	0
CS(=O)(=O)N1CCN(C(=S)NCc2ccc(Cl)cc2)CC1	4.3*	1	-120	-4	82*
CCN(CC(O)CON=C1c2ccccc2-c2ccccc21)S(=O)(=O)c1ccc(C)cc1 (stereo not drawn)	1.5*	0	14	2	80*
CC(C)(C)NS(=O)(=O)c1cccc2nsnc12	.	3.7*	.	.	.
O=C(CSc1ccc(Cl)cc1)c1ccco1	38*	0	32	13	87*
O=C(OCc1ccccc1)N1C=CCC[C@@H]1c1c(Cl)cccc1Br	.	.	-8	.	.
O=C(COc1ccccc1F)OCC(=O)c1ccc([N+](=O)[O-])cc1	.	.	-1	.	.
O=C(c1ccc(S(=O)(=O)Nc2ccccc2F)cc1)N1CCCC1	.	.	-1	.	.
C/C(=N\OC(=O)c1ccccc1F)c1nccs1	9	3.4*	-14	-2	2
CCOc1ccc(NS(=O)(=O)c2ccc(C(=O)NNC(=O)c3ccccc3O)cc2)cc1	.	.	7	.	.
CCOc1ccccc1NC(=O)CCNC(=O)N1CC(=O)Nc2ccccc21	.	.	-7	.	.
Cc1ccccc1N1CCN(C2=NC(=O)/C(=C/c3cn[nH]c3-c3ccccc3)S2)CC1	52*	1	-3	-4	?
O=C(O)/C=C/c1ccc(O)c(O)c1	-6	0	-1	2	-11
Cc1[nH]n(-c2ccccc2)c(=O)c1/C=N/n1c(C)nc2ccccc2c1=O	60*	1	6	8	1
COc1ccc(-c2nnc(-c3ccc(N(C)C)cc3)o2)cc1	-7	0	-6	0	-3
O=C(OCC(=O)N1CCN(c2ccccc2)CC1)c1nc(Cl)ccc1Cl	.	.	5	.	.
CCC(=O)NC(=S)Nc1c(C)cc(Br)cc1C	14	0	44*	-2	-6
SMILES	PABP polyA inh	PERK inhibitor	PABP1 MLLE inh	eIF4E-4G inh	eIF4H FP inh
Cc1cc(C)c(S(=O)(=O)/N=C2\C=C(Nc3ccc(C(=O)O)cc3)C(=O)c3ccccc32)c(C)c1	54*	.	8	.	60*
COc1ccc(/C=N/NC(=O)c2nn(-c3ccccc3)c(=O)c3c(N)scc23)cc1	31	-1	16	-3	71*
O=C(O)CCNc1ccc(NCCC(=O)O)c2c1C(=O)c1ccccc1C2=O	?	.	97	.	?
C/C(N)=C(/C#N)C(=O)CN1C(=O)NC(Cc2c[nH]c3ccccc23)C1=O (stereo not drawn)	39	.	-3	.	57*
O=C(COC(=O)c1cc(Br)ccc1O)NC12CC3CC(CC(C3)C1)C2	.	.	10	.	.
CCc1ccccc1NC(=O)CSc1ccsc1[N+](=O)[O-]	-9	-1	19	8	47
